Only a selection was taken, and hits are over-represented in it overall.
B2AR arrestin = beta2AR (human) beta-arrestin recruitment activity | beta-arrestin recruitment to beta2AR, cell-based reporter | Potency, µM (highest dose often 46.1 µM), for inactives: at the highest dose activation, most hits filed as activators | actives 0.02% (n = 330,000) | AID 492947;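 also: potency is read from the fitted curve at half-maximal effect; 0% = DMSO controls and full agonism = EC100 isoproterenol or metaproterenol; nearly all actives have a fitted effect of over 65% in size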
BCR signal inh = blocks chronic active B-cell receptor signaling; ABC-DLBCL IkBa-CBG/CBR reporter, luminescence ratio, 4 h; Potency, µM (highest dose often 46.1 µM), for inactives: at the top dose activity change, negative = inhibition, most hits filed as inhibitors; actives 0.05% (n = 340,000); active = well fitted inhibition curve with a large enough effect in the signal ratio, with a control signal flat, not every such curve was filed as active; inconclusive = small, poorly fitted or top-dose-only effect, or effect the other way, or a change in a side signal; the % refers to the signal ratio;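 also: potency is read from the fitted curve at half-maximal effect; plate controls were basal doxycycline-induced cells for no effect and cells given 10 µM MG132 for full effect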
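Concentration-response series (up to 46 uM) were applied to TMD8 dual-reporter cells for 4 h at 37C with doxycycline. Green/red ratio, after filter-overlap correction, defined %Activity; red signal alone was normalised to basal cells and zero luminescence.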
Menin MLL FP TR = displaces Texas Red mutant MLL peptide from human menin. O00255. Menin + Texas Red MLL mutant peptide, fluorescence polarization. Potency, µM (titrated, usually from 61.6 µM), for inactives: at the top dose FP activity change, negative = inhibition, hits mostly inhibitors. actives 0.23% (n = 270,000). AID 1768; active = well fitted inhibition curve with a large enough effect in the polarisation, with a control signal flat, not every such curve was filed as active; inconclusive = small, poorly fitted or top-dose-only effect, or effect the other way, or a change in a side signal; inactive = no such curve, though single readings can be large or run the other way; the % refers to the polarisation; also: potency is read from the fitted curve at half-maximal effect; % of control where 0% means no effect
MLL CXXC-DNA inh = MLL CXXC-DNA interaction inhibition; Q03164; MLL-CXXC / FITC-HOXA9 DNA fluorescence polarization; Potency, µM (doses to about 115 µM), inactives show at the highest dose activity change, negative = inhibition, most hits filed as inhibitors; actives 0.037% (n = 290,000); active = well fitted inhibition curve with a large enough effect in the polarisation, with a control signal flat, not every such curve was filed as active; inconclusive = small, poorly fitted or top-dose-only effect, or effect the other way, or a change in a side signal; inactive = no such curve, though single readings can be large or run the other way; the % refers to the polarisation; also: potency is read from the fitted curve at half-maximal effect
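Purified MLL-CXXC (added from a 7 uM solution) was preincubated 5 min at ambient with pinned compounds in 50 mM Tris-HCl pH 7.5, 50 mM NaCl, 1 mM DTT, 0.05% BSA. Fluorescein-labeled HOX-A9 DNA (50 nM solution) followed, 30 min, then polarization read.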
Menin-MLL FL inh = displaces fluorescein MLL peptide from human menin. Fluorescence polarization, fluorescein-MLL peptide displacement from menin. FP activity change, % at 61.4 µM. 290,000 tested, under 10 active. AID 1766; active = well fitted curve in the direction sought with a large enough effect in the polarisation, not every such curve was filed as active; inconclusive = small, poorly fitted or top-dose-only effect, or effect the other way, or a change in a side signal; inactive = no such curve, though single readings can be large or run the other way; the % refers to the polarisation; also: % of control where 0% means no effect
TSG101-PTAP inh = blocks PTAP/TSG101 interaction to inhibit HIV-1 budding; Q99816; Fluorescence polarization, FITC-PTAP peptide / Tsg101 binding; Potency, µM (highest dose often 115 µM), inactives show at the top dose activity change, negative = inhibition, hits mostly inhibitors; 340,000 tested, under 10 active; active = well fitted inhibition curve with a large enough effect in the main read-out, with a control signal flat, not every such curve was filed as active; inconclusive = small, poorly fitted or top-dose-only effect, or effect the other way, or a change in a side signal; inactive = no such curve, though single readings can be large or run the other way; also: potency is read from the fitted curve at half-maximal effect; % of control where 0% means no effect
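Fluorescence polarization binding of Tsg101 binding domain (10 uM final) to FITC-labeled PTAP peptide (50 nM final) in HEPES pH 7.5 buffer with NaCl, Tween 20, EDTA, TCEP. Compounds added before peptide; binding 20 min at RT.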
MLL CXXC Fl = MLL CXXC-DNA interaction inhibition, fluorescein FP. shares compounds with MLL CXXC-DNA inh. MLL CXXC-DNA binding, fluorescein FP. Potency, µM (top dose mostly 345 µM), without a hit: top-dose activity change, negative = inhibition, usual class: inhibitors. actives 70% (n = 200). AID 624160; also: potency is read from the fitted curve at half-maximal effect; nearly all actives have a fitted effect of over 80% in size
MLL CXXC FP-TR = disrupts human MLL CXXC domain binding to DNA, Texas Red. shares compounds with MLL CXXC-DNA inh. actives 40% (n = 200). MLL CXXC-DNA binding, Texas Red fluorescence polarization. Potency, µM (titrated, usually from 345 µM), without a hit: at the top dose activity change, negative = inhibition, actives largely listed as inhibitors; also: potency is read from the fitted curve at half-maximal effect; % is scaled to controls: 0 for no effect and ±100 for the full control effect; nearly all actives have a fitted effect of over 75% in size
MLL CXXC HTRF = disrupts human MLL CXXC domain binding to DNA by HTRF. shares compounds with MLL CXXC-DNA inh. MLL CXXC-DNA binding, HTRF, biochemical. Potency, µM (top dose mostly 172 µM), for the others: at the highest dose activity change, negative = inhibition, actives largely listed as inhibitors. actives 30% (n = 210); also: % is scaled to controls: 0 for no effect and ±100 for the full control effect; nearly all actives have a fitted effect of over 80% in size
Active calls of the source: *; ? = inconclusive; . = no result given; [ ] = remark or other dose. Unless noted, calls follow the shape of the dose curve; as a rule, active = well fitted curve in the direction sought with a large enough effect; inconclusive = small, poorly fitted or top-dose-only effect, or another doubt; inactive = no such curve, though single readings can be large; an effect the other way counts as inactive or inconclusive.

SMILES | B2AR arrestin | BCR signal inh | Menin MLL FP TR | MLL CXXC-DNA inh | Menin-MLL FL inh | TSG101-PTAP inh | others
COc1cc(/C=N/NC(=O)NC2CCCCC2)ccc1O | 0% | 13µM* | . | 0% | 3 | -2%
Fc1ccccc1COc1ccc(Br)cc1CNCc1cccnc1 | 0% | ? | ? | ? | -5 | 0% | MLL CXXC Fl=?;MLL CXXC FP-TR=?;MLL CXXC HTRF=-10%
CCn1c(CSc2nnc3ccccn23)nc2cc(C(=O)O)ccc21 | -1% | 6% | ? | ? | ? | -19%
CCOCCCNC(=O)CS(=O)(=O)Cc1nc(-c2cccc(OC)c2)oc1C | -1% | -5% | -28% | -5% | -1 | -2%
CCC(c1ccc(O)c(O)c1)C(CC)c1ccc(O)c(O)c1 (configuration not stated) | . | . | . | . | . | -4%
O=C(Nc1nc2c(s1)CN(Cc1ccccc1)CC2)c1cccc(S(=O)(=O)N2CCc3ccccc32)c1 | 1% | 8% | 7.1µM* | ? | ? | ?
O=C(Nc1cc(C(=O)Nc2ccc(S(=O)(=O)O)cc2S(=O)(=O)O)cc(C(=O)Nc2ccc(S(=O)(=O)O)cc2S(=O)(=O)O)c1)Nc1cc(C(=O)Nc2ccc(S(=O)(=O)O)cc2S(=O)(=O)O)cc(C(=O)Nc2ccc(S(=O)(=O)O)cc2S(=O)(=O)O)c1 | . | . | ? | 3.5µM* | ? | . | MLL CXXC Fl=4.5µM*;MLL CXXC FP-TR=11µM*;MLL CXXC HTRF=3.1µM*
O=C(c1ccccc1)N1N=C(c2ccccc2O)CC1c1ccccc1 (configuration not stated) | 0% | -4% | 28µM* | ? | 3 | 1%
O=C(Cn1c(=O)oc2cc(S(=O)(=O)N3CCCC3)ccc21)Nc1ccc(C(F)(F)F)cc1 | 0% | 2% | 25µM* | 13% | -1 | -2%
CCCCn1c(C)cc2c(c1=O)C1O[C@](CCCC)(Cc3cc(C#N)ccc31)O2 | -1%[9.22 µM] | 25%[9.22 µM] | -3%[11.7 µM] | -5%[23 µM] | 4[11.7 µM] | .
CCNc1ccc2noc3c2c1C(=O)c1ccccc1-3 | 0% | ? | ? | ? | ? | ?
CC(Oc1nc2c(c(=O)n(C)c(=O)n2C)n1C)C1CCCCC1 (configuration not stated) | . | . | . | . | . | 1%
Cc1cccc(NC(=O)c2cc(NC(=O)C3CCCCC3C(=O)O)ccc2Cl)n1 (configuration not stated) | 0% | -1% | 10% | 5% | 0 | -4%
Cc1nc2nc(-c3cccs3)cn2nc1C | 0% | 3% | -1% | 35µM* | ? | ? | MLL CXXC Fl=126µM*;MLL CXXC FP-TR=-3%;MLL CXXC HTRF=-1%
Cc1ccc(C(=O)Nc2cccc(C(=O)O)c2)cc1S(=O)(=O)N1CCCCC1 | 0% | -1% | 7% | -2% | 2 | -2%
Cc1csc(NC(=O)CSc2nnc(NC(=O)COc3ccc(Cl)cc3)s2)n1 | -1% | 2% | 25µM* | 13% | 18 | 0%
Cc1cccc(-n2c(C)cc(C=C3C(=O)c4ccccc4C3=O)c2C)c1 | 0% | ? | ? | 32µM* | ? | -2% | MLL CXXC Fl=142µM*;MLL CXXC FP-TR=?;MLL CXXC HTRF=41%
Cc1ccc(NC(=S)NNC(C)(C)C)cc1 | 8.9µM* | ? | . | 14% | -6 | -2%
O=S(=O)(c1ccc(F)cc1)n1ccc(-c2cccc(OCc3c(F)cccc3Cl)c2)n1 | 0% | 16% | -25% | 10% | -1 | -5%
O=C(O)/C=C/C(=O)c1c(-c2ccccc2)[nH]c2ccccc12 | 0% | ? | 80% | ? | 5 | -6% | MLL CXXC Fl=7.1µM*;MLL CXXC FP-TR=159µM*;MLL CXXC HTRF=49µM*
O=C(Cn1c(=O)oc2ccccc21)Nc1ccc(Cl)cc1Cl | 0% | 0% | 32µM* | 44% | -1 | 4%
CCOc1ccc(NC(=O)CCNc2c(N3CCCC3)c(=O)c2=O)cc1 | 0% | 1% | -12% | 1% | 0 | -2%
CCc1ccc(CNc2ccc(O)cc2)cc1 | ? | -11% | 35µM* | 3% | -2 | -7%
Clc1ccc(Oc2ncnc3oc(-c4ccccc4)cc23)cc1 | 0% | -1% | 10µM* | 7% | -2 | 0%
CCCNC(=S)Nc1cccc(C(F)(F)F)c1 | 0% | 6% | 8% | 24% | 7 | 0%
SMILES | B2AR arrestin | BCR signal inh | Menin MLL FP TR | MLL CXXC-DNA inh | Menin-MLL FL inh | TSG101-PTAP inh | others
O=C(Nc1ccc(Cl)c(Cl)c1)OCc1cncs1 | 0% | 18% | 12% | 7% | 0 | 1%
CCn1c(CSc2n[nH]c(N)n2)nc2cc(C(=O)O)ccc21 | 0% | 8% | ? | 35µM* | -26 | -22% | MLL CXXC Fl=113µM*;MLL CXXC FP-TR=113µM*;MLL CXXC HTRF=7%
CN(C)C(=O)CSc1nnc(Cc2ccc3c(c2)OCO3)o1 | 2% | 6% | 2% | 1% | 4 | -6%
CC(C)(C)NNC(=S)Nc1ccc(S(=O)(=O)N2CCOCC2)cc1 | 0% | 1% | 3% | 4% | 0 | -4%
CC(=O)[C@@]1(O)CC[C@H]2[C@@H]3C[C@H](C)C4=CC(=O)C=C[C@]4(C)[C@@]3(F)[C@@H](O)C[C@@]21C | 2% | ? | -12% | 7% | 1 | -4%
O=C(Nc1nc2ccccc2s1)c1cccc(S(=O)(=O)N2CCc3ccccc32)c1 | 0% | 8% | . | 2% | 11 | 1%
Cc1cccc(NC(=O)c2n[nH]c([N+](=O)[O-])c2Br)c1C | 1% | ? | 22% | 7% | -1 | -1%
COc1ccc(C2=Nn3c(nnc3-c3ccccc3C(F)(F)F)SC2)cc1OC1CCOC1 (configuration not stated) | 0% | -14% | . | . | . | -7%
COc1ccccc1NC(=S)N1CCC(c2nc3cc(C)c(C)cc3[nH]2)CC1 | 1% | -1% | -4% | -12% | 2 | -4%
S=c1nc2ccccc2c2nc(-c3ccccc3Cl)[nH]n12 | 0% | ? | ? | -14% | -16 | -10%
CCOc1ccc2nc3cc(NCc4ccc(OC)cc4)ccc3c(N)c2c1 | -1% | 5% | 11µM* | 7% | ? | ?
Cc1ccc(S(=O)(=O)CNC(=S)c2cccc(C)c2)cc1 | 2% | 18µM* | 11% | 17% | 1 | -7%
O=C1c2ccccc2C(Nc2ccc(S(=O)(=O)N3CCCCCC3)cc2)N1Cc1ccco1 (configuration not stated) | 0% | ? | 0% | -3% | 2 | -1%
COc1ccccc1/C=C1/C(=O)ON=C1C | 0% | -5% | -3% | ? | -7 | -2% | MLL CXXC Fl=100µM*;MLL CXXC FP-TR=126µM*;MLL CXXC HTRF=-14%
